From PubChem BioAssay (Tox21)
Inconclusive results are not listed. Active and inactive are the calls of the source. Unless noted, the call rests on the fitted dose curve.

Columns and labels:
[1] = Nuclear factor erythroid 2-related factor 2/antioxidant responsive element (Nrf2/ARE) small molecule agonists: qHTS cell viability counter screen in human keratinocytes (AID 1919968; active means well fitted curve in the direction sought with a large enough effect in the repeat runs; an effect the other way counts as inactive or inconclusive; further: nearly all actives have a fitted effect of over 55% in size)
How it was run: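 KeratinoSens cells (HaCaT keratinocytes stably carrying an ARE-luciferase reporter) were seeded at 1,500 cells/well and rested 5 h at 37 C/5% CO2. They were then exposed to compounds in DMSO for 23 h. Viability was read by CellTiter-Fluor fluorescence after 1 h.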

[2] = Nuclear factor erythroid 2-related factor 2/antioxidant responsive element (Nrf2/ARE) small molecule agonists: luciferase reporter gene qHTS assay in human keratinocytes (AID 1919969); further: nearly all actives have a fitted effect of over 35% in size
[3] = target: Gonadotropin-releasing hormone receptor (Homo sapiens) (UniProt P30968); assay: Human gonadotropin-releasing hormone receptor (GnRHR) small molecule agonists, calcium flux assay in GnRHR-HEK293 cells (AID 1920063); further: nearly all actives have a fitted effect of over 35% in size
How it was run: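 HEK293 cells stably expressing human GnRHR were plated 18 h at 37 °C, loaded with calcium dye 1 h at 37 °C, then given compound in agonist mode; fluorescence (Ex/Em 480/540) read kinetically for 3 min at 1 s intervals.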

[4] = target: KiSS-1 receptor (Homo sapiens) (UniProt Q969F8); assay: Human kisspeptin (KISS1R) small molecule agonists, calcium flux assay in KISS1R-HEK293 cells (AID 1920064; active means well fitted curve in the direction sought with a large enough effect in the repeat runs; an effect the other way counts as inactive or inconclusive)
How it was run: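 HEK293 cells stably expressing human KISS1R were plated 18 h at 37 °C, loaded with calcium dye for 1 h at 37 °C, then given compound by pin tool. Fluorescence (Ex/Em 480/540) was read kinetically for 3 min.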

[5] = G protein-coupled receptor (GPCR) small molecule agonists, calcium flux assay: HEK293 wild type cell line counter screen (AID 1920065)
How it was run: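 Cells were plated and cultured 18 h at 37 C/5% CO2, then loaded with calcium dye for 1 h at 37 C. Compounds in DMSO were pin-transferred in agonist mode, and fluorescence (Ex/Em 480/540) was read kinetically for 3 min at 1 s intervals.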

[6] = p53 small molecule agonists, cell-based qHTS assay with human liver microsomes (AID 1963577)
How it was run: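 Fluorescence of the beta-lactamase reporter in p53RE-bla cells, detected with LiveBLAzer substrate (2 h, room temperature, dark), served as the read-out after 16 h compound exposure at 37 C with human liver microsomes and NADPH, each 0.5 mg/mL final.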

[7] = p53 small molecule agonists, cell-based qHTS assay with rat liver microsomes (AID 1963578)
How it was run: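 Cells carrying a p53 response element–beta-lactamase reporter were plated and rested 5 h, then dosed with compound in DMSO plus rat liver microsomes and NADPH, each at 0.5 mg/mL final. After 16 h at 37 C, LiveBLAzer substrate was added for 2 h.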

[8] = p53 small molecule agonists, cell-based qHTS assay with human liver microsomes: qHTS cell viability counter screen (AID 1963579); further: nearly all actives have a fitted effect of over 45% in size
How it was run: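 Cytotoxicity counter screen: p53RE-bla, 4,000 cells/well; 5 h settle, 37 C/5% CO2; cpd + HLM 0.5 mg/mL + NADPH 0.5 mg/mL (final); 16 h, 37 C; CellTiter-Glo, 30 min RT, luminescence.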

[9] = p53 small molecule agonists, cell-based qHTS assay with rat liver microsomes: qHTS cell viability counter screen (AID 1963580); further: nearly all actives have a fitted effect of over 45% in size
How it was run: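 Viability is assessed in parallel with the p53 reporter read: HCT-116 p53RE-bla cells receive compounds plus rat microsomes and NADPH (0.5 mg/mL final apiece), incubate 16 h at 37 C, and then CellTiter-Glo luminescence is recorded.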

[10] = p53 small molecule agonists, cell-based qHTS assay: qHTS cell viability counter screen (AID 1963581); further: nearly all actives have a fitted effect of over 45% in size
How it was run: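 p53RE-bla HCT-116 cells were exposed to compounds for 16 h at 37 C; after the beta-lactamase FRET read in the same wells, CellTiter-Glo was added and luminescence (intracellular ATP) read after 30 min at room temperature.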

[11] = p53 small molecule agonists, cell-based qHTS assay (AID 1963582; active means well fitted activation curve with a large enough effect in the signal ratio in the repeat runs, not every such curve was filed as active; the % refers to the signal ratio)
How it was run: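 p53RE-bla beta-lactamase reporter cells rested 5 h at 37 C/5% CO2, then received compounds in DMSO by pin transfer and were incubated 16 h at 37 C. LiveBLAzer B/G FRET substrate was loaded for 2 h at room temperature before fluorescence reading.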

[12] = target: 5-hydroxytryptamine receptor 2A (Homo sapiens) (UniProt P28223); assay: 5-hydroxytryptamine receptor 2A (HTR2A) small molecule antagonists, cell-based qHTS assay (AID 1963586); further: nearly all actives have a fitted effect of over 45% in size
How it was run: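 Antagonist-mode intracellular calcium assay: DOI (4 nM) added after 5 min compound pre-incubation at room temperature to dye-loaded HTR2A-CHO cells. Fluorescence followed for 3 min, sampled every second.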

[13] = target: 5-hydroxytryptamine receptor 2A (Homo sapiens) (UniProt P28223); assay: 5-hydroxytryptamine receptor 2A (HTR2A) small molecule agonists, cell-based qHTS assay (AID 1963587); further: nearly all actives have a fitted effect of over 30% in size
How it was run: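 CHO cells stably expressing human HTR2A, plated 18 h, loaded with calcium dye 1 h at 37 C. Agonist mode: compounds added and intracellular calcium fluorescence recorded kinetically for 2 min at 1 sec intervals.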

[14] = target: Muscarinic acetylcholine receptor M1 (Homo sapiens) (UniProt P11229); assay: Cholinergic receptor muscarinic 1 (CHRM1) small molecule antagonists, cell-based qHTS assay (AID 1963588); further: nearly all actives have a fitted effect of over 40% in size
How it was run: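 CHRM1-CHO calcium-flux assay, antagonist mode. Cells were seeded 18 h, dye-loaded 1 h at 37 C and given compound for 5 min at RT, then acetylcholine was added at 50nM. FDSS fluorescence was read 3 min; 15 concentrations, three runs.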

[15] = target: Muscarinic acetylcholine receptor M1 (Homo sapiens) (UniProt P11229); assay: Cholinergic receptor muscarinic 1 (CHRM1) small molecule agonists, cell-based qHTS assay (AID 1963589); further: nearly all actives have a fitted effect of over 35% in size
How it was run: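 CHO cells stably expressing human CHRM1, seeded 18 h at 37 C/5% CO2, dye-loaded 1 h at 37 C, then given compound in agonist mode; intracellular calcium fluorescence read kinetically at 1 s intervals. Fifteen concentrations, three independent runs.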

[16] = cAMP Responsive Elements (CRE) small molecule agonists, cell-based qHTS assay (AID 1963590)
How it was run: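 CRE-bla HEK 293T cells in DMEM with 10% dialyzed FBS, NEAA, pyruvate and 25 mM HEPES were plated 18 h at 37 C/5% CO2, then exposed to compounds in DMSO for 3 h before LiveBLAzer B/G FRET substrate addition.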

[17] = cAMP Responsive Elements (CRE) small molecule antagonists, cell-based qHTS assay (AID 1963591; active means well fitted inhibition curve with a large enough effect in the signal ratio in the repeat runs, not every such curve was filed as active; the % refers to the signal ratio)
How it was run: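 CRE-bla HEK293T cells were plated 18 h at 37 °C/5% CO2, pinned with compound in DMSO, then stimulated with NKH477 at 0.25 uM final for 3 h. LiveBLAzer B/G FRET substrate was added and plates incubated 2 h at room temperature.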

[18] = target: Beta-2 adrenergic receptor (Homo sapiens) (UniProt P07550); assay: Adrenergic beta2 receptor (ADRB2) small molecule antagonists, cell-based qHTS assay (AID 1963592); further: series mostly up to about 92 µM; nearly all actives have a fitted effect of over 50% in size
How it was run: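 Cells (CHO, stable ADRB2 overexpression) incubated 18-20hr at 37C; compounds added from DMSO; agonist mix (1nM isoproterenol, 100uM IBMX, 25uM Ro-20-1724) added; 0.5hr RT; d2-cAMP and anti-cAMP-cryptate added; 1hr RT; 665/615 nm read.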

[19] = target: D(2) dopamine receptor (Homo sapiens) (UniProt P14416); assay: Dopamine D2 receptor (DRD2) small molecule agonists, cell-based qHTS assay (AID 1963594); further: nearly all actives have a fitted effect of over 35% in size
How it was run: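 HEK293 cells stably expressing human DRD2, pre-treated with PDE inhibitor Ro20-1724 (0.1 mM final) and compound 10 min at room temperature, then stimulated with NKH477 (200nM […]) for 30 min. cAMP read by HTRF (665/620 nm).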

[20] = target: D(2) dopamine receptor (Homo sapiens) (UniProt P14416); assay: Dopamine D2 receptor (DRD2) small molecule antagonists, cell-based qHTS assay (AID 1963595; active means well fitted inhibition curve with a large enough effect in the signal ratio in the repeat runs, with a control signal flat; the % refers to the signal ratio)
How it was run: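 HEK293 cells stably expressing DRD2, preincubated with 0.1 mM Ro20-1724 and compounds 10 min, were stimulated with 200 nM NKH477 plus 12 nM quinpirole for 30 min at room temperature; cAMP measured by HTRF (665/620 nm).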

Measured: Potency

Sequence of Beta-2 adrenergic receptor (Homo sapiens) (P07550 whole entry, looked up): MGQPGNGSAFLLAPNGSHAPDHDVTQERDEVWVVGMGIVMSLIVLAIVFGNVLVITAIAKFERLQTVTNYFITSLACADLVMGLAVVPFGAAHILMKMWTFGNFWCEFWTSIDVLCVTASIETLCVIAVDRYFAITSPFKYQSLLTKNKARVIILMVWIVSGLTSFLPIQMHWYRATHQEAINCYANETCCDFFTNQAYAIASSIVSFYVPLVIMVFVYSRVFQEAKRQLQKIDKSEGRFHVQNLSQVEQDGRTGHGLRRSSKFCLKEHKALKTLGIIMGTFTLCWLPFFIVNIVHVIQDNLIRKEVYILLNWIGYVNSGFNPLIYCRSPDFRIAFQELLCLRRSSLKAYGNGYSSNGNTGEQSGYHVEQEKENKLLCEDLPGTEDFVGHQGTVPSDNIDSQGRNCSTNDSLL
Sequence of 5-hydroxytryptamine receptor 2A (Homo sapiens) (P28223 whole entry, looked up): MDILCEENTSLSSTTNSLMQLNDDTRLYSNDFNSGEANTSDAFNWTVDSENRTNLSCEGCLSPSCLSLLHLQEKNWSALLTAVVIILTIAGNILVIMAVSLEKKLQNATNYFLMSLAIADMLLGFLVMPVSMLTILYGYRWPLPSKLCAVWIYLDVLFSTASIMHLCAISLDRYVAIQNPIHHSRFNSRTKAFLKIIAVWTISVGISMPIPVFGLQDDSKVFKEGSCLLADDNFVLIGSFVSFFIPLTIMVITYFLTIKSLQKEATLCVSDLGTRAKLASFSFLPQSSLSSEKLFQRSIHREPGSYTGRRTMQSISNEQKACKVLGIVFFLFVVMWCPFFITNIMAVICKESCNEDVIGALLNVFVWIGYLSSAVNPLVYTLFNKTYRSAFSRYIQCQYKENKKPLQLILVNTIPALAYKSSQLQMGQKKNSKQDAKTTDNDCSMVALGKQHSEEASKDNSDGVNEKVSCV
Sequence of KiSS-1 receptor (Homo sapiens) (Q969F8 whole entry, looked up): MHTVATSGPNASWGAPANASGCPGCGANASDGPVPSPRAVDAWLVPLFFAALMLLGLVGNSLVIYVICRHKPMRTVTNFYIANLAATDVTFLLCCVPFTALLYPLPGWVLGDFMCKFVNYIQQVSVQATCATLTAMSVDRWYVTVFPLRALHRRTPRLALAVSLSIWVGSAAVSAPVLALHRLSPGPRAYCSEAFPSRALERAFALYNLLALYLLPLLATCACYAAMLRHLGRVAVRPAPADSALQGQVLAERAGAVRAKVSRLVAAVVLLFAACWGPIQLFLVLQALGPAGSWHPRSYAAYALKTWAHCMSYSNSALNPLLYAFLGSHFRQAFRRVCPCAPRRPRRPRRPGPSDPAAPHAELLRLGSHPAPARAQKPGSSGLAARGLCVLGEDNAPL
Sequence of D(2) dopamine receptor (Homo sapiens) (P14416 whole entry, looked up): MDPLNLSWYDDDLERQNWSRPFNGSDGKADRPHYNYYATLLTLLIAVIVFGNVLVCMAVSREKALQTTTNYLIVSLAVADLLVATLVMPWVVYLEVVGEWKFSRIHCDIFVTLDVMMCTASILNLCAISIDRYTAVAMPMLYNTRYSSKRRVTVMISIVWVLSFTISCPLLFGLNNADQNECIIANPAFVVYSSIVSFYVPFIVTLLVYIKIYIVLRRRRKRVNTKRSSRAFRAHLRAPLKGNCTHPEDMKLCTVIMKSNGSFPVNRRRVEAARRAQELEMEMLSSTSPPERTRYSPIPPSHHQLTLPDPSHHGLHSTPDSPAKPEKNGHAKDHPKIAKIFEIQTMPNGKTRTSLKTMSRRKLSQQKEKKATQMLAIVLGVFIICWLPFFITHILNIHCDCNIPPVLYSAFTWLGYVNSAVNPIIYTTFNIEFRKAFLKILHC
Sequence of Gonadotropin-releasing hormone receptor (Homo sapiens) (P30968 whole entry, looked up): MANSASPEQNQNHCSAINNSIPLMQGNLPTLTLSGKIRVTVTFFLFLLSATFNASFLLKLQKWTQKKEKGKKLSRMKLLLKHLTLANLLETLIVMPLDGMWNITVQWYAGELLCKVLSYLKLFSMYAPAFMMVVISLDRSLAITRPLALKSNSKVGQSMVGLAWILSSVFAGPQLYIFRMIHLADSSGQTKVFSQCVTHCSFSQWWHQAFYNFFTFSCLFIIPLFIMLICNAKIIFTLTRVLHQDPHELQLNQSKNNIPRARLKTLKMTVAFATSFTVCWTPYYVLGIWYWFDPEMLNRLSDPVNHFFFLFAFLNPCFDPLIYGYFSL
Sequence of Muscarinic acetylcholine receptor M1 (Homo sapiens) (P11229 whole entry, looked up): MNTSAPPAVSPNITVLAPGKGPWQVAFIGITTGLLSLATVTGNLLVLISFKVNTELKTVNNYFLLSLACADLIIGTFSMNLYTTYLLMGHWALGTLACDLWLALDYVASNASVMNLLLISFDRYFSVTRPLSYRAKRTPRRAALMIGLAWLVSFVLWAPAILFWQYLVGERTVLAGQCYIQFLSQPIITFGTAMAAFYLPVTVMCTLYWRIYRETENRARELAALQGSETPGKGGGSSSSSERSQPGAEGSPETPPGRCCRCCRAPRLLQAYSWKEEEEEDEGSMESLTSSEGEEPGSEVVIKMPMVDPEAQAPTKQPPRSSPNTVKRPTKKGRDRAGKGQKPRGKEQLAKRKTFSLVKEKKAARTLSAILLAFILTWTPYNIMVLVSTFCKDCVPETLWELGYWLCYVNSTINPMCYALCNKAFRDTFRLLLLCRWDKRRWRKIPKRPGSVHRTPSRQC

CC(C)(C)c1ccc(C=O)cc1
inactive: all assays above

CCCC/C=C\CCCCCCCCCC=O
inactive: all assays above

FC(F)(F)c1ccccc1-n1ccnc1
inactive: all assays above

COC(=O)/C=C(/C)N
inactive: all assays above

O=C(O)C(=O)Nc1cccc(-c2nn[nH]n2)c1
inactive: all assays above

ON(Cc1ccccc1)Cc1ccccc1
inactive: all assays above

O=C(O)C1CCC(C(=O)O)CC1 (stereo not given)
inactive: all assays above

CC(=O)[O][Al][O]C(C)=O
inactive: all assays above

COc1cc(C)c(Cc2cnc(N)nc2N)cc1OC
inactive: all assays above

O=C1C(c2[nH]c3ccc(S(=O)(=O)O)cc3c2O)=Nc2ccc(S(=O)(=O)O)cc21
inactive: all assays above

[O]=[Zr]
inactive: all assays above

C=CC(=O)NC(C)C
inactive: all assays above

COCc1ccc(COC)cc1
inactive: all assays above

C[C@@H]1CCC[C@H](C)N1CCCC(O)(c1ccccc1)c1ccccn1 (stereo not given in full)
inactive: all assays above
